The values below come from PubChem BioAssay (EPA / NIEHS).

Read-out in test [1]: Interleukin-8 (IL8), CXCL8 (gene 3576)
The test can be described thus: BSK_3C_IL8: BioMAP Diversity Plus: 3C Assay for Interleukin-8 (IL8) Biomarker Activity (AID 2283020). Conditions: primary human endothelial cells (HUVEC); actives raise or lower the signal. Put shortly:
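Primary human umbilical vein endothelial cells (3C system) were exposed to test chemical for 24 h, then IL-8 was quantified by ELISA. Responses were fitted bidirectionally against DMSO vehicle as baseline.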

Read-out in test [2]: Monokine induced gamma interferon (MIG), CXCL9 (gene 4283)
In words: BSK_3C_MIG: BioMAP Diversity Plus: 3C Assay for Monokine induced gamma interferon (MIG) Biomarker Activity (AID 2283021).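 On AC50: MIG protein level measured by immunoassay in the treated endothelial cultures.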 Conditions: primary human endothelial cells (HUVEC); actives raise or lower the signal. The method, boiled down:
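Primary human umbilical vein endothelial cells in the 3C system were exposed to chemical for 24 h, after which MIG was quantified by ELISA. Activity was fitted bidirectionally against DMSO as negative control and baseline.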

Test [3] has as its target human Vitamin D Receptor (VDR), VDR (gene 7421) (UniProt P11473). The test can be described thus: ATG_VDR_TRANS: Attagene TRANS-FACTORIAL HepG2 Assay for human Vitamin D Receptor (VDR) (AID 2283022; active means hit-call score of the fitted dose curve at least 0.9, where 1 is the maximum). The method, boiled down: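 Multiplexed TRANS reporter in HepG2; 24 h treatment; reporter mRNA by RT-PCR plus capillary electrophoresis; upregulation scored relative to DMSO.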

The nature of test [4]: BSK_3C_SRB: Viability Assessment in the BioMAP Diversity Plus: 3C Assay (AID 2283023).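 Further: cells read 24 h after compound dosing; fitted both ways against DMSO so a hit may be signal rise or drop.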 Conditions: primary human endothelial cells (HUVEC). Put shortly: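 Overt cytotoxicity is gauged in parallel confluent HUVEC cultures by SRB total-protein staining at the time of biomarker measurement, 24 h after dosing. Gain or loss of signal is fitted versus DMSO.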
Read-out in test [5]: Matrix Metallopeptidase 1 (MMP1), MMP1 (gene 4312)
The test can be described thus: BSK_BE3C_MMP1: BioMAP Diversity Plus: BE3C Assay for Matrix Metallopeptidase 1 (MMP1) Biomarker Activity (AID 2283024). Conditions: primary human bronchial epithelial cells; actives raise or lower the signal. Put shortly: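 Primary human bronchial epithelial cells were dosed with test chemicals, and MMP1 levels were measured by ELISA 24 h later. Data were fitted bidirectionally against DMSO as the negative control and activity baseline.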

The nature of test [6]: BSK_3C_Vis: BioMAP Diversity Plus: 3C Assay for Morphology Visualization (AID 2283025).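 Further: fitted both ways so gain or loss versus DMSO counts.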 Conditions: primary human endothelial cells (HUVEC). The method, boiled down: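 Human umbilical vein endothelial cells in the 3C system were imaged by light microscopy 24 h after chemical dosing to record cell morphology. Activity was fitted bidirectionally against DMSO as negative control and baseline; the endpoint serves as a background control.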

A short description of test [7]: BSK_BE3C_SRB: Viability Assessment in the BioMAP Diversity Plus: BE3C Assay (AID 2283028).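 On AC50: fitted both ways so AC50 may mark signal gain or loss versus DMSO.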 Conditions: primary human bronchial epithelial cells. Put shortly: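 SRB total-protein staining (0.1%, after TCA fixation) of chemically dosed human bronchial epithelial primary cells at 24 h; DMSO serves as the negative control for bidirectional curve fitting.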
Read-out in test [8]: Thrombomodulin, THBD (gene 7056)
The test can be described thus: BSK_3C_Thrombomodulin: BioMAP Diversity Plus: 3C Assay for Thrombomodulin Biomarker Activity (AID 2283029). Conditions: primary human endothelial cells (HUVEC); actives raise or lower the signal. The method, boiled down:
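Primary human umbilical vein endothelial cells (3C system) were exposed to chemical for 24 h, then thrombomodulin levels were measured by ELISA. Activity was fitted bidirectionally against the DMSO negative control as baseline.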

Test [9] in a line: BSK_4H_SRB: Viability Assessment in the BioMAP Diversity Plus: 4H Assay (AID 2283027).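 Further: cells exposed to compound for 24 h before staining.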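 On AC50: curves fitted both ways versus DMSO so AC50 may be loss or gain.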 Conditions: primary human endothelial cells (HUVEC). The method, boiled down: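 Absorbance at 560 nm of SRB-stained total protein served as the viability read-out in confluent primary human umbilical vein endothelium 24 h after chemical treatment. Curves were fitted bidirectionally against DMSO as negative control.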

Read-out in test [10]: Pselectin, SELP (gene 6403)
The test can be described thus: BSK_4H_Pselectin: BioMAP Diversity Plus: 4H Assay for Pselectin Biomarker Activity (AID 2283026). Conditions: primary human endothelial cells (HUVEC); actives raise or lower the signal. Put shortly:
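Primary human umbilical vein endothelial cells were exposed to test chemical for 24 h, then cell-surface P-selectin was quantified by ELISA. Activity was fitted bidirectionally against DMSO as negative control and baseline.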

Where “and” joins values, the source holds several entries; their conditions need not be identical. Identical values can stand only once. Inconclusive results are not listed. A structure can be active in one record and inactive in another. Calls of active or inactive are those of the source. How the source made its calls, unless noted: active means hit-call score of the fitted dose curve at least 0.9, where 1 is the maximum; inactive means score below 0.9.

Sequence of human Vitamin D Receptor (VDR), VDR (gene 7421) (P11473 whole entry, looked up): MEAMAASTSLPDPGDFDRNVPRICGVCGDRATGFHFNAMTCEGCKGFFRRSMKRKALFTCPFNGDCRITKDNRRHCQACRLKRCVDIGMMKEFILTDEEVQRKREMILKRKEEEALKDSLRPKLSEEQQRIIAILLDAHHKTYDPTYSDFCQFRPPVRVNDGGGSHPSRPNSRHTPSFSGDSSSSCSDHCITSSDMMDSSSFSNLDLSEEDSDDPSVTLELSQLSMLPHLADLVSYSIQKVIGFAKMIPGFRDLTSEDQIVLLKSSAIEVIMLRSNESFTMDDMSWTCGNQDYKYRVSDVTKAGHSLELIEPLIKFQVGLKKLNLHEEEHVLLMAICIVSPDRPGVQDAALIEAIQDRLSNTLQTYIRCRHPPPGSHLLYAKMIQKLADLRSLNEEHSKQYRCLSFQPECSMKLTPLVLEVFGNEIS

Take `CC1COC(Cn2cncn2)(c2ccc(Oc3ccc(Cl)cc3)cc2Cl)O1` (centres undefined): the AC50 in [1] was 28.6 µM (active); in test [2], 33.4 µM (active); in test [4], 20.8 µM (active); in test [5], 32.2 µM (active); in [6] it was 37.2 µM (active); in [7] it was 31 µM (active). The call in test [3] and in test [8] was inactive.

Consider `CCCC1COC(Cn2cncn2)(c2ccc(Cl)cc2Cl)O1` (centres undefined), for which the result in test [1], in [2], in [3], in [4], in [5] and in test [6] was inactive. Also, the result in [9], in test [7] and in test [8] was inactive.

As to `C=CCC1=C(C)C(OC(=O)C2C(C=C(C)C)C2(C)C)CC1=O` (centres undefined), the AC50 in [1] was 32.3 µM (active) [middle of 4 runs]; in [2] it was 31.7 µM (active); in test [3] it was 105 µM (active); in test [4] it was 32.8 µM (active) [middle of 4 runs]; in test [5] it was 9.44 µM (active) and 7.51 µM (active); in [6], 39.4 µM (active) and 39 µM (active). Moreover, the concentration at half-maximal activity (AC50) in test [10] was 34.9 µM (active) and 33 µM (active) and 33.2 µM (active). Further, the result in test [2], in [3], in test [5], in test [6], in test [10] and in test [7] was inactive. In addition, the outcome in test [8] was inactive.

In the case of `O=C(O)COc1nc(Cl)c(Cl)cc1Cl`, the outcome in [1], in test [2], in test [3], in [4], in [5] and in test [6] was inactive. The outcome in [10], in test [9], in [7] and in test [8] was inactive.

In the case of `COc1cnc(OC)n2nc(NS(=O)(=O)c3c(OCC(F)F)cccc3C(F)(F)F)nc12`, the concentration at half-maximal activity (AC50) in test [1] was 0.016 µM (active). Besides, the result in [1], in [2], in [4], in test [5], in test [6] and in test [10] was inactive. The outcome in [9], in test [7] and in test [8] was inactive.

Take `CCOC(=O)C(Cl)Cc1cc(-n2nc(C)n(C(F)F)c2=O)c(F)cc1Cl` (centres undefined): the outcome in [1], in [2], in test [3], in test [4], in [5] and in [6] was inactive. Besides, the result in test [10], in test [9], in [7] and in test [8] was inactive.

On to `COC(=O)C(C)Oc1ccc(Oc2ccc(Cl)cc2Cl)cc1` (centres undefined), for which the outcome in test [1], in [2], in [3], in test [4], in test [5] and in test [6] was inactive. Besides, the result in test [9], in [7] and in test [8] was inactive. The AC50 in [4] was 14 µM (active) and 20 µM (active); in test [6], 39 µM (active).

Consider `CCCN(CCC)c1c([N+](=O)[O-])cc(S(N)(=O)=O)cc1[N+](=O)[O-]`, for which the AC50 in test [1] is 34.2 µM (active) [middle of 4 runs]; in test [2] it was 39 µM (active) and 41.1 µM (active) and 35.7 µM (active); in [3], 61.2 µM (active); in test [4] it was 31.3 µM (active) [middle of 4 runs]; in test [5] it was 36 µM (active) [middle of 4 runs]; in test [6], 41 µM (active) and 41.8 µM (active) and 16.3 µM (active). For the same molecule, the concentration at half-maximal activity (AC50) in test [10] was 34.2 µM (active) [middle of 4 runs]; in test [7] it was 34.3 µM (active) [middle of 4 runs]. For the same molecule, the call in test [3] and in test [8] was inactive.

For the molecule `O=C(Nc1ccccc1)Nc1ccnc(Cl)c1`, the outcome in test [1], in [2], in test [3], in test [4], in test [5] and in test [6] was inactive. The outcome in test [9] and in [7] was inactive. Besides, in test [8], the half-maximal activity concentration (AC50) was 1.43 µM (active).

Regarding `CN(C)C(=S)SSC(=S)N(C)C`, the half-maximal activity concentration (AC50) in test [1] is 31.7 µM (active); in [2] it was 33.6 µM (active); in [5] it was 14.2 µM (active); in test [6], 16.3 µM (active); in [9], 25.7 µM (active); in test [7], 8.39 µM (active). The molecule was classed as inactive in test [3], in test [4] and in test [8].

For the molecule `OC(c1ccc(Cl)cc1)(c1cncnc1)c1ccccc1Cl` (centres undefined), the result in test [1], in [2], in test [3], in [5], in test [7] and in test [8] was inactive. In addition, the AC50 in test [4] was 26 µM (active); in test [6] it was 9.8 µM (active); in test [10], 23.9 µM (active).

Take `COC(=O)c1ccccc1C(=O)OC`: the result in [1], in test [2], in test [3], in test [4], in test [5] and in [6] was inactive. For the same molecule, the result in [7] and in test [8] was inactive.

Regarding `C=CC1(C)OC(=O)N(c2cc(Cl)cc(Cl)c2)C1=O` (centres undefined), the result in test [1], in test [2], in [3], in test [4], in test [5] and in test [6] was inactive. Moreover, the result in test [7] and in [8] was inactive.

In the case of `CCOC(=O)CC(SP(=S)(OC)OC)C(=O)OCC` (centres undefined), the result in test [1], in [2], in test [3], in test [4], in test [5] and in [6] was inactive. For the same molecule, the result in test [7] and in test [8] was inactive.

On to `Cc1ccc(-c2c(Cl)nc(C#N)n2S(=O)(=O)N(C)C)cc1`, for which the AC50 in test [1] is 15.8 µM (active); in test [4], 26.1 µM (active); in test [6], 15.2 µM (active); in test [7], 27.4 µM (active). Moreover, the result in test [2], in test [3], in test [5] and in test [8] was inactive.

In the case of `CC(C)Oc1cc(-n2nc(C(C)(C)C)oc2=O)c(Cl)cc1Cl`, the AC50 was 29 µM (active) in test [1]; 28.8 µM (active) in [4]; 7.66 µM (active) in [5]; 13.2 µM (active) in test [6]; 30.3 µM (active) in test [9]; 20 µM (active) in test [7]. In addition, the AC50 in [8] was 20 µM (active). For the same molecule, the result in test [2] and in test [3] was inactive.

Turning to `CC1=C(C(=O)Nc2ccccc2)SCCO1`, the result in [1], in test [2], in test [3], in test [4], in [5] and in test [6] was inactive. The outcome in [9], in test [7] and in test [8] was inactive.

As for `CON(C)C(=O)Nc1ccc(Cl)c(Cl)c1`, the outcome in test [1], in test [2], in [3], in test [4], in [5] and in [6] was inactive. Also, the result in [10], in [7] and in test [8] was inactive.

Turning to `CCCCNC(=O)OCC#CI`, the concentration at half-maximal activity (AC50) in test [1] was 26.2 µM (active) and 28.9 µM (active); in test [2], 32.3 µM (active) and 34.4 µM (active); in test [4], 18.9 µM (active) and 21.1 µM (active); in test [5] it was 32.9 µM (active); in test [6] it was 11.9 µM (active) and 14.4 µM (active); in [10] it was 12.8 µM (active) and 16.1 µM (active). Besides, in test [7], the half-maximal activity concentration (AC50) was 21.5 µM (active) and 26.9 µM (active). For the same molecule, the outcome in test [3] and in [8] was inactive.

As to `Oc1ccccc1-c1ccccc1`, the outcome in test [1], in test [2], in [3], in test [4], in [5] and in test [6] was inactive. Also, the outcome in test [10], in [7] and in [8] was inactive.

Regarding `CC(C)(C)c1ccc(CSc2cnn(C(C)(C)C)c(=O)c2Cl)cc1`, the half-maximal activity concentration (AC50) in [1] is 7.27 µM (active); in [4], 10.9 µM (active); in test [6], 15.2 µM (active); in [7], 7.9 µM (active). Also, the result in [2], in test [3], in test [5] and in test [8] was inactive.

Regarding `CCCCOC(=O)c1ccccc1C(=O)OCCCC`, the outcome in test [1], in test [2], in test [3], in [4], in [5] and in [6] was inactive. In addition, the result in test [7] and in test [8] was inactive. In addition, in test [4], the AC50 was 15.2 µM (active).

With `CCNc1nc(Cl)nc(NC(C)C)n1`, the result in test [1], in test [2], in [3], in test [4], in test [5] and in test [6] was inactive. Besides, the result in [7] and in [8] was inactive.

For `COc1nc(C)nc(NC(=O)NS(=O)(=O)c2ccccc2CCC(F)(F)F)n1`, the outcome in [1], in [2], in [3], in [4], in test [5] and in [6] was inactive. Besides, the outcome in [7] and in test [8] was inactive.

By AC50 is commonly meant the concentration at which the activity in the assay is half-maximal.
